AMA1-RON2 inh: AMA1-RON2 (P. falciparum) interaction inhibition. Potency, µM (doses to about 58.2 µM), without a hit: top-dose activity change, negative = inhibition, hits mostly inhibitors. AlphaScreen AMA1-biotinylated RON2 peptide binding. AID 720542. 360,000 compounds, 0.2% hits;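 further: 0% = vehicle wells and -100% = peptide control; nearly all actives have a fitted effect of over 45% in size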
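AMA1 (3D7) with his tag at 25 nM final met compounds first, then biotinylated RON2 peptide at 25 nM; detection used donor plus acceptor beads, 10 µg/mL apiece, read by AlphaScreen after 30 min at room temperature.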
Pf growth 96h: P. falciparum growth inhibition at 96 hour, primary screen for plastid delayed-death inhibitors; P. falciparum luciferase reporter growth, 96 h; Potency, µM (doses to about 28.7 µM), for the others: at the top dose activity change, negative = inhibition, most hits filed as inhibitors; 320,000 compounds, 6.9% hits; AID 504834
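96 h incubation, 37 C, 5% CO2, of luciferase-reporter P. falciparum-infected RBCs (2% hematocrit, 0.05% parasitemia final) with test compounds; endpoint luminescence.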
Pf growth 48h: inhibits P. falciparum growth in the first generation, 48 h | P. falciparum luciferase growth in erythrocytes, 48 h | Potency, µM (doses to about 28.7 µM), for the others: at the top dose activity change, negative = inhibition, usual class: inhibitors | 310,000 compounds, 5.9% hits | AID 504832
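Luciferase-expressing parasites in RBCs, 2% Hct / 0.1% parasitemia final; RPMI 1640 + 0.5% Albumax; 37 C, 5% CO2, one generation; luminescence read-out, lower signal = inhibition.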
AmpC detergent: blocks E. coli AmpC beta-lactamase in detergent assay. Potency, µM (titrated, usually from 114 µM), without a hit: at the highest dose activity change, negative = inhibition, hits mostly inhibitors. AID 485294. 370,000 compounds, 0.041% hits. AmpC hydrolysis of nitrocefin, absorbance 480 nm, 0.01% Triton. P00811;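 further: 0% = no-compound wells and -100% = no-enzyme wells; nearly all actives have a fitted effect of over 25% in size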
Target sequence (P00811 whole entry, looked up): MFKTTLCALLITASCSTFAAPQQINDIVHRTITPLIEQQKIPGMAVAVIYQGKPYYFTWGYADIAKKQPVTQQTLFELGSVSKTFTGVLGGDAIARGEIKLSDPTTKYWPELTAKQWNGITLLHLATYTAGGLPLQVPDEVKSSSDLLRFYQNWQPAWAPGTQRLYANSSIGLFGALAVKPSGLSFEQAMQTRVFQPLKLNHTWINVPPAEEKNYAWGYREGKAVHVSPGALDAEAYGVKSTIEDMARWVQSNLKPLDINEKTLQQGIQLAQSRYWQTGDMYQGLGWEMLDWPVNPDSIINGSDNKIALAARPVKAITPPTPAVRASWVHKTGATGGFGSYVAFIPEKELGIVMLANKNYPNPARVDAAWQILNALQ
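20 mM phosphate pH 7.0 + 0.01% (detergent screen) or 0.0001% Triton X-100; 5.3 nM AmpC reagent; cpd preinc 15 min RT; nitrocefin (800 uM stock) to start; A480 q20 s × 4 min; Activity was normalised to no-enzyme and no-compound control wells.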
HCV inh: blocks hepatitis C virus; Huh7.5.1 HCVcc-Cre infection, luciferase reporter, 44 h; Potency, µM (titrated, usually from 41.8 µM), inactives show at the highest dose activity change, negative = inhibition, hits mostly inhibitors; 340,000 compounds, 3.4% hits; AID 651820
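Antiviral activity was scored by luciferase reporter output from cells infected with HCVcc-Cre (~0.5 moi) in presence of compound, 44 h infection period, cells seeded 1,000/well 4 h prior.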
AmpC inh no detg: AmpC beta-lactamase inhibition without detergent | AmpC nitrocefin hydrolysis, absorbance 480 nm, 0.0001% Triton | AID 485341 | P00811 | 330,000 compounds, 0.52% hits | Potency, µM (top dose mostly 57.1 µM), for the others: at the top dose activity change, negative = inhibition, usual class: inhibitors;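 further: plate controls were no compound for no effect and no enzyme for full effect; nearly all actives have a fitted effect of over 20% in size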
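20 mM phosphate pH 7.0 + 0.01% (detergent screen) or 0.0001% Triton X-100; 5.3 nM AmpC reagent; cpd preinc 15 min RT; nitrocefin (800 uM stock) to start; A480 q20 s × 4 min; Activity was normalised to no-enzyme and no-compound control wells.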
Starred values were filed as active, the others as inactive; [ ] = remark or other dose. Rows were chosen to be rich in hits. Some 11% of all compounds tested hit in one or more screens of this group. The call rests on the fitted dose curve; in most records, active means well fitted curve in the direction sought with a large enough effect; inconclusive means small, poorly fitted or top-dose-only effect, or another doubt; inactive means no such curve, though single readings can be large; an effect the other way counts as inactive or inconclusive. Unless noted, on the % scale 0 is the no-effect control and ±100 the full control effect; potency means the concentration at half of the fitted maximal effect.

Results for CC(C)(C)c1ccc(C(=O)Nc2ccc(S(=O)(=O)Nc3cnc4ccccc4n3)cc2)cc1 ?
AMA1-RON2 inh: -15.7%; Pf growth 96h: 9.4%; Pf growth 48h: 13.1µM*; AmpC detergent: -0.8%; HCV inh: 14.4%; AmpC inh no detg: -23.5%

What do the screens show for `O=C(CSc1nnc(CNC(=O)c2ccco2)o1)c1ccccc1`?
AMA1-RON2 inh: -5.5%; Pf growth 96h: 4.15µM*; AmpC detergent: -1.7%; HCV inh: 10.0%; AmpC inh no detg: -31.8%

What do the screens show for `COc1ccccc1-n1c(SCC(=O)Nc2cccc(C)c2)nc2c(c1=O)SCC2`?
AMA1-RON2 inh: -16.3%; Pf growth 96h: 10.4µM*; AmpC detergent: inconclusive; HCV inh: inconclusive; AmpC inh no detg: -10.3%

How did Cc1ccc(NC(=O)CCN2C(=O)c3ccccc3Sc3ncccc32)cc1 do in these assays?
AMA1-RON2 inh: 0.0%; Pf growth 96h: inconclusive; Pf growth 48h: -23.8%; AmpC detergent: -0.8%; HCV inh: -2.2%; AmpC inh no detg: 10.2%

How did COc1ccc(-c2noc(N3CCN(c4cccc(C)c4C)CC3)n2)cc1OC do in these assays?
AmpC detergent: 12.9%

How did O=C(CSc1nc(=O)n(Cc2ccncc2)c2c1CCC2)Nc1cccc(F)c1 do in these assays?
AmpC detergent: 1.4%

How did COc1ccc(CNc2nc(SCC(=O)NCc3ccco3)nc3ccccc23)cc1 do in these assays?
AMA1-RON2 inh: -9.8%; Pf growth 96h: -17.0%; Pf growth 48h: 9.28µM*; AmpC detergent: 4.4%; HCV inh: inconclusive; AmpC inh no detg: -13.6%

Results for COc1ccc(OC)c(NC(=O)Nc2c(C)n(C)n(-c3ccccc3)c2=O)c1 ?
AmpC detergent: 2.1%

What do the screens show for `Cc1ccc(-n2ncc(C(=O)NCCN3CCOCC3)c2C2CCN(C(=O)OC(C)(C)C)CC2)c(C)c1`?
AmpC detergent: 0.3%

Results for Cc1nnc(SCc2cnc(-c3ccc(C(C)C)cc3)s2)n1C ?
AMA1-RON2 inh: 14.8%; Pf growth 96h: 11.7µM*; Pf growth 48h: 250.1%; AmpC detergent: -1.0%; HCV inh: 12.3%; AmpC inh no detg: 81.9%

How did FC(F)(F)C1=Nc2cccc3cccc(c23)N1 do in these assays?
AMA1-RON2 inh: inconclusive; Pf growth 96h: 28.9%; Pf growth 48h: 58.5%; AmpC detergent: inconclusive; HCV inh: 16.2%; AmpC inh no detg: 8.91µM*

How did COc1ccc(CN2CCCN(CC(=O)Nc3ccc(Br)cc3F)S2(=O)=O)cc1 do in these assays?
AmpC detergent: 0.2%

What do the screens show for `C[C@H]1CCCC(=O)CCCCCc2cc(O)cc(O)c2C(=O)O1`?
AMA1-RON2 inh: 4.7%; Pf growth 96h: 9.28µM*; Pf growth 48h: 4.15µM*; AmpC detergent: -7.1%; HCV inh: inconclusive; AmpC inh no detg: -41.7%

How did CCOC(=O)N1CCN(c2ccc(S(=O)(=O)N(Cc3ccccc3)Cc3ccccc3)cn2)CC1 do in these assays?
AMA1-RON2 inh: 1.1%; Pf growth 96h: -29.4%; Pf growth 48h: 13.1µM*; AmpC detergent: -1.0%; HCV inh: inconclusive; AmpC inh no detg: -8.0%

Results for Cn1c(-c2ccc(F)cc2)cnc1NCc1cc2c(cc1[N+](=O)[O-])OCO2 ?
AMA1-RON2 inh: inconclusive; Pf growth 96h: 40.0%; Pf growth 48h: 11.7µM*; AmpC detergent: -1.2%; HCV inh: 12.6µM*; AmpC inh no detg: -29.7%

Results for CCOC(=O)c1c(CSC(=N)N)n(-c2ccccc2)c2cc(Br)c(OC(C)=O)cc12 ?
AMA1-RON2 inh: -5.4%; Pf growth 96h: 2.08µM*; Pf growth 48h: 2.94µM*; AmpC detergent: -4.3%; HCV inh: -60.7%; AmpC inh no detg: 24.2%

What do the screens show for `Cc1ccc2nc(-c3cccnc3)cc(C(=O)Nc3ccccc3[N+](=O)[O-])c2c1`?
AMA1-RON2 inh: -3.9%; Pf growth 96h: inconclusive; Pf growth 48h: inconclusive; AmpC detergent: 5.7%; HCV inh: -0.1%; AmpC inh no detg: 0.3%

What do the screens show for `CCN(C(=O)C1CCC(CNS(=O)(=O)c2cccc3nsnc23)CC1)c1cccc(C)c1` (stereo unspecified)?
AmpC detergent: -0.2%

Results for Cc1oc(C(=O)O)cc1COc1cccc2ccccc12 ?
AMA1-RON2 inh: -8.8%; Pf growth 96h: 2.33µM*; Pf growth 48h: 5.2%; AmpC detergent: -7.3%; HCV inh: 4.3%; AmpC inh no detg: -17.2%

What do the screens show for `Fc1ccc(-c2cc(-c3nc(-c4ccccc4)no3)[nH]n2)cc1`?
AmpC detergent: 3.2%

Results for N#Cc1ccc(NC(=O)N2CCC(c3nc4c(nnn4Cc4cccc(Cl)c4)c(=O)[nH]3)CC2)cc1 ?
AMA1-RON2 inh: inconclusive; Pf growth 96h: 7.38µM*; Pf growth 48h: inconclusive; AmpC detergent: -5.6%; HCV inh: 1.2%; AmpC inh no detg: 0.3%

How did CC(=O)c1ccc(NS(=O)(=O)c2ccc(-n3cccn3)cc2)cc1 do in these assays?
AmpC detergent: -0.9%

What do the screens show for `Cc1cnc(C(=O)N2CCN(S(=O)(=O)c3ccc4ccccc4c3)CC2)cn1`?
AMA1-RON2 inh: -4.6%; Pf growth 96h: 9.28µM*; AmpC detergent: -1.1%; HCV inh: -26.2%; AmpC inh no detg: 108.5%

What do the screens show for `COC(=O)c1[nH]c2cc(OC)ccc2c1NC(=O)c1c(F)cccc1F`?
AMA1-RON2 inh: -6.0%; Pf growth 96h: inconclusive; Pf growth 48h: -10.0%; AmpC detergent: 4.4%; HCV inh: 12.6µM*; AmpC inh no detg: -18.2%

Results for Cc1nn(Cc2ccccc2Cl)c(Cl)c1C(=O)OCC(=O)NC(=O)NC1CCCCC1 ?
AMA1-RON2 inh: -5.9%; Pf growth 96h: -5.9%; Pf growth 48h: 7.1%; AmpC detergent: -9.5%; HCV inh: 3.9%; AmpC inh no detg: -24.0%

What do the screens show for `CCCCn1c2ccc(F)cc2c2nnc(SCCN3CCOCC3)nc21`?
AMA1-RON2 inh: -4.1%; Pf growth 96h: 2.62µM*; Pf growth 48h: inconclusive; AmpC detergent: 0.7%; HCV inh: inconclusive; AmpC inh no detg: 142.7%

Bioassay records (PubChem)
